Holding throughout (assay): NCI-60 one-dose screen, 48 h (100 = growth as untreated, 0 = no growth, -100 = all killed)
Holding throughout (details): 10 µM unless noted

Experiment [1] deals with HCT-15 colon.
Experiment [2] concerns HT29 colon.
The subject of experiment [3] is SNB-75 CNS.
Experiment [4] deals with SNB-19 CNS.
The subject of experiment [5] is U251 CNS.
The test system of experiment [6] is PC-3 prostate.
In experiment [7] the test system is SK-MEL-5 melanoma.
The subject of experiment [8] is LOX IMVI melanoma.
Experiment [9] relates to SK-MEL-28 melanoma.
The test system of experiment [10] is SK-MEL-2 melanoma.
The test system of experiment [11] is EKVX NSCLC.
The subject of experiment [12] is UO-31 renal.
The subject of experiment [13] is TK-10 renal.
Experiment [14] deals with ACHN renal.
Experiment [15] has as its system CAKI-1 renal.
The subject of experiment [16] is A498 renal.
The subject of experiment [17] is CCRF-CEM leukemia.
Experiment [18] relates to MOLT-4 leukemia.
Experiment [19] concerns UACC-62 melanoma.
Experiment [20] has as its system SN12C renal.

Structures are written as SMILES. Values joined by “and” are separate entries in the source; they are usually repeats but may differ in a detail not shown here. Identical values can stand only once. Compounds without any hit were thinned out: in the full panel of roughly 83,000, 20% have a hit.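 Each cell line was grown in a 96-well plate and treated with one concentration of compound for 48 hours. Values below 10 were considered active.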 Active and inactive are the calls of the source.

For `CN1CCN(Cc2occc(=O)c2O)CCN(C)CCN(Cc2occc(=O)c2O)CC1`, the growth was 107% (inactive) and 36% (inactive) in [1]; 96.3% (inactive) and 11.1% (inactive) in [2]; 100% (inactive) in experiment [3]; 98% (inactive) and 87.6% (inactive) in [4]; 94.8% (inactive) and 23.1% (inactive) in experiment [5]; 80.3% (inactive) and 35.6% (inactive) in [6]. The growth in [7] was 81.4% (inactive) and 47.8% (inactive); in experiment [8], 99.1% (inactive) and 43% (inactive); in experiment [9] it was 64.4% (inactive); in experiment [10], 105% (inactive) and 64.9% (inactive); in experiment [11], 104% (inactive) and 62.8% (inactive); in experiment [12] it was 92.2% (inactive) and 66.6% (inactive). Also, the growth in experiment [13] was 100% (inactive) and 65.2% (inactive); in [14] it was 106% (inactive) and 94% (inactive); in [15], 99.7% (inactive) and 42.1% (inactive); in experiment [16], 95.8% (inactive) and 13% (inactive); in experiment [17] it was 91.5% (inactive) and 49% (inactive); in [18], 97.2% (inactive) and 47.9% (inactive).

As to `CCc1c(CC(=O)O)c2cc(C)ccc2n1Cc1ccc(Cl)cc1`, the growth in [1] was 99.2% (inactive) and 98.3% (inactive); in experiment [2], 109% (inactive) and 117% (inactive); in experiment [3], 84.1% (inactive) and 93.7% (inactive); in experiment [4] it was 102% (inactive) and 90.6% (inactive); in [5], 107% (inactive) and 93.7% (inactive); in experiment [6], 95% (inactive). Further, the growth is 93.8% (inactive) and 97.2% (inactive) in [7]; 84.9% (inactive) and 83.8% (inactive) in experiment [19]; 129% (inactive) and 125% (inactive) in experiment [9]; 103% (inactive) and 90.9% (inactive) in [10]; 98.8% (inactive) and 93.4% (inactive) in experiment [11]; 91.1% (inactive) and 82.4% (inactive) in experiment [20]. Further, the growth was 76.6% (inactive) and 73.4% (inactive) in experiment [12]; 93.5% (inactive) and 96.1% (inactive) in [14]; 90% (inactive) in experiment [15]; 114% (inactive) and 108% (inactive) in experiment [16]; 97.4% (inactive) and 106% (inactive) in experiment [17]; 96.9% (inactive) and 152% (inactive) in experiment [18].

As to `O=C(c1ccc(Cl)cc1)C(NCCO)c1ccc(Cl)cc1` (configuration not stated), the growth is 99.7% (inactive) and 99% (inactive) in [1]; 109% (inactive) and 92.2% (inactive) in experiment [2]; 90.1% (inactive) and 81.8% (inactive) in experiment [3]; 101% (inactive) and 97.6% (inactive) in [4]; 95.9% (inactive) and 102% (inactive) in experiment [5]; 81.9% (inactive) and 84.4% (inactive) in experiment [6]. For the same compound, the growth in experiment [7] is 91.9% (inactive) and 105% (inactive); in experiment [19], 85.3% (inactive) and 79.9% (inactive); in experiment [9], 111% (inactive) and 105% (inactive); in experiment [10], 102% (inactive); in [11] it was 103% (inactive); in experiment [20], 99.6% (inactive) and 100% (inactive). The growth is 80.6% (inactive) and 83.8% (inactive) in [12]; 105% (inactive) and 98.6% (inactive) in [13]; 120% (inactive) and 102% (inactive) in [14]; 102% (inactive) in experiment [15]; 99.7% (inactive) and 129% (inactive) in experiment [17]; 86.6% (inactive) and 96.6% (inactive) in [18].

Take `Oc1c(CN2CCCCC2)ccc2cccnc12`: the growth is 33.6% (inactive) and 30.3% (inactive) in experiment [1]; 66.6% (inactive) and 28.6% (inactive) in experiment [2]; 82.5% (inactive) and 85.6% (inactive) in experiment [3]; 65.9% (inactive) and 74.1% (inactive) in experiment [4]; 41.8% (inactive) and 38.7% (inactive) in experiment [5]; 52.1% (inactive) and 39% (inactive) in experiment [6]. Moreover, the growth in experiment [7] was 45% (inactive) and -25.6% (active); in experiment [19] it was 46% (inactive) and 45.6% (inactive); in experiment [9], 85.2% (inactive) and 85.7% (inactive); in experiment [10], 96.9% (inactive) and 82.4% (inactive); in experiment [11] it was 71.3% (inactive); in experiment [20] it was 58.2% (inactive) and 59.2% (inactive). Also, the growth in experiment [12] is 8.37% (active) and -0.287% (active); in experiment [13], 40.8% (inactive) and 48.7% (inactive); in [14] it was 7.15% (active) and 9.28% (active); in [15], 2.08% (active); in experiment [16], 61.4% (inactive) and 62.9% (inactive); in experiment [17] it was 16.6% (inactive). In addition, the growth in experiment [18] is 38.2% (inactive) and 36% (inactive).

On to `CNC(=O)c1cccnc1`, for which the growth is 103% (inactive) in experiment [1]; 105% (inactive) in [2]; 105% (inactive) in [4]; 92.3% (inactive) in [5]; 96.9% (inactive) in [6]; 107% (inactive) in experiment [7]. The growth in experiment [19] was 113% (inactive); in experiment [8] it was 92.9% (inactive); in experiment [9], 116% (inactive); in experiment [10] it was 118% (inactive); in [11], 110% (inactive); in experiment [20] it was 111% (inactive). Also, the growth in [12] is 84.8% (inactive); in [13], 103% (inactive); in experiment [14], 104% (inactive); in [15] it was 92.1% (inactive); in experiment [16] it was 85.6% (inactive); in [17] it was 87.9% (inactive). The growth in experiment [18] is 106% (inactive).
